Screening results (PubChem BioAssay)
Rows were chosen to be rich in hits. Some 3.7% of all compounds tested hit in one or more screens of this group.
tim23-1 inh – inhibits growth of tim23-1 mutant yeast; S. cerevisiae tim23-1 growth, BacTiter-Glo luminescence, 24 h; inhibition, % at 20 µM; 1.3% of 330,000 active; AID 463212;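 active = growth inhibition of the mutant yeast at or above 50%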;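 also: temperature-sensitive mutant grown at 25 °C; plate controls were DMSO-treated mutant yeast for no effect and medium wells lacking yeast for full effect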
tim10-1 inh – growth inhibitors of tim10-1 mutant yeast. S. cerevisiae tim10-1 ts strain growth, BacTiter-Glo, 24 h. inhibition, % at 20 µM. 2.2% of 330,000 active. AID 463190;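 active = inhibition of at least 40%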;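 also: mutant grown at 25 °C; 0% = DMSO wells with yeast and 100% = wells holding no yeast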
PfHsp90 set2 – inhibits growth of yeast expressing Plasmodium falciparum Hsp90; S. cerevisiae expressing PfHsp90, BacTiter-Glo ATP, 48 h; yeast lacking PDR1 and PDR3 efflux regulators; inhibition, % at 9.4 µM; 0.32% of 310,000 active;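 active = every replicate shows inhibition above about 80%, whatever the replicate mean, limit read from the data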;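 also: 0% = DMSO neutral controls and 100% = 20 µM radicicol positive controls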
NLRP3 yeast inh – inhibitors of NALP3 inflammasome in yeast; Yeast reconstituted NLRP3/ASC/caspase-1, beta-gal luminescence, 24 h; inhibition, % at 10 µM; 0.39% of 330,000 active;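 active = inhibition of 50% or more; inactive = inhibition below 50%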;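 also: plate controls were induced DMSO wells for no effect and uninduced yeast grown without galactose for full effect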
TIM10 inh – inhibits growth of TIM10 yeast strain | S. cerevisiae TIM10 strain growth, BacTiter-Glo luminescence, 24 h | inhibition, % at 10 µM | 1.4% of 330,000 active;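 active = inhibition of 40% or more at the single tested concentration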;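 also: wild-type TIM10 isogenic control strain grown at permissive 25 °C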
tim23-1 conf – tim23-1 yeast growth inhibition, confirmed. shares compounds with tim23-1 inh. S. cerevisiae tim23-1 growth, BacTiter-Glo luminescence, 24 h. inhibition, % at 20 µM. 83% of 4,400 active;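 active = inhibition above about 39% in either of two replicate wells at 20 µM, limit read from the data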;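 also: temperature-sensitive tim23-1 mutant grown at 25 °C; 0% = DMSO wells with yeast and 100% = medium wells without yeast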
* = called active by the depositor; x = not tested or not shown.

SMILES	tim23-1 inh	tim10-1 inh	PfHsp90 set2	NLRP3 yeast inh	TIM10 inh	tim23-1 conf
Cc1cc(C(=O)CCl)c(C)n1CCc1ccc(Cl)cc1	55*	4	-11	-97	0	53*
Cc1ccccc1Nc1nnc(SCC(=O)NC(=O)NCc2ccco2)s1	8	24	-9	7	-3	x
CCOC(=O)c1cnc2ccc(C(=O)OC)cc2c1Nc1ccc2c(c1)OCCO2	18	2	-48	0	25	x
COc1ccccc1CN1C[C@@H]2C[C@@H](c3ccc(C)c(C)c3)N3CCC[C@@]23C1=O	23	16	7	20	15	x
O=C(COC(=O)c1n[nH]c2ccccc12)c1cccc(Br)c1	50*	30	-3	-5	13	40*
CC(Cc1cccs1)NC(=O)Nc1ccc(Cl)cc1 (stereo not drawn)	25	36	6	27	13	x
Cc1ccc(-c2nc3ccc(Cl)cc3c(=O)n2O)cc1	63*	8	15	29	38	55*
Cc1cc(C)cc(OCC(=O)N/N=C/c2ccc([N+](=O)[O-])o2)c1	52*	33	22	21	33	38
CN(C)c1ccc(/C=C/C(=O)c2ccccc2O)cc1	17	21	14	39	39	x
Cc1cccc(C(=O)Oc2cccc3c(O)cccc23)c1	69*	0	-14	18	21	51*
C[C@@H]1C(c2ccccc2)=NN(c2ccccc2)[C@H]1C(=O)N1CCOC1=O	54*	32	5	x	11	33
COc1cc(C(O)P(=O)(OC2CCCCC2)c2ccc(N(C)C)cc2)cc(OC)c1OC (stereo not drawn)	6	16	x	9	18	x
C=CCOc1ccc(/C=C2/C(=N)N3N=C(CC(=O)N4CCCC4)SC3=NC2=O)cc1OC	17	24	6	2	-2	x
CC1(c2nnc(Cc3ccccc3)o2)CC(c2cccc([N+](=O)[O-])c2)=NO1 (stereo not drawn)	13	1	6	18	5	x
CCCCNC(=S)Nc1ccc(Oc2ccccc2)cc1	42	16	16	46	17	x
CCOc1ccc(OCCSc2nc3ccccc3[nH]2)cc1	60*	16	-17	28	26	32
CCOc1ccc(-c2cccc(NC(=O)c3ccco3)c2)nn1	54*	13	-18	11	-24	14
Oc1ccc2ccccc2c1C=Nc1ccccc1-c1nc2ccccc2[nH]1	52*	39	5	5	15	47*
COc1ccc(CC2=CC(=O)c3ccccc3C2=O)cc1	66*	30	4	28	36	75*
CC1=C(C#N)c2nc(N)c(C#N)c(C)c2/C1=C\c1ccc(OCC(=O)O)c(Cl)c1	54*	37	-18	10	18	49*
Cc1ccc2c(c1)N(C(=O)CCC(=O)NCc1cccnc1)CC(C)O2 (stereo not drawn)	-7	-3	2	6	-6	x
CCOC(=O)c1ccc(NC(=O)c2cc3ccccc3o2)cc1	17	4	-1	19	19	x
O=c1c2cn[nH]c2nc(SCc2c(F)cccc2F)n1-c1ccc(Cl)cc1	52*	19	-25	1	18	54*
O=C(COC(=O)c1ccc2ncsc2c1)Nc1cc(Cl)ccc1F	56*	30	-13	25	10	41*
Cc1ccc(NC(=O)c2ncn(CCCN3CCN(Cc4cccc5ccccc45)CC3)n2)cc1C	x	x	58	x	x	x
SMILES	tim23-1 inh	tim10-1 inh	PfHsp90 set2	NLRP3 yeast inh	TIM10 inh	tim23-1 conf
Cc1nc(NS(=O)(=O)c2ccccc2)sc1C(=O)N/N=C/c1ccccc1	17	-10	-27	7	-6	x
CC(C)Cn1c(N)c(C(=O)COC(=O)C2CC(=O)N(c3ccc4c(c3)OCCO4)C2)c(=O)n(C)c1=O (stereo not drawn)	-5	-12	-3	10	4	x
O=c1c(-c2ccccc2)c1-c1ccccc1	58*	16	x	20	-14	-11
CSCCC(NC(=O)COc1ccccc1)C(=O)N1CCOCC1 (stereo not drawn)	-9	-5	4	13	3	x
Cc1cc(C)nc(N/N=C/c2ccco2)n1	-1	-4	-10	4	5	x
CCCCNc1c(-c2ccc(OC)c(SC(C)CC)c2)nc2cc(C)ccn12 (stereo not drawn)	55*	29	-12	31	20	51*
N#Cc1ccccc1OCC(=O)OCC(=O)NC1CCS(=O)(=O)C1 (stereo not drawn)	12	-4	17	13	2	x
Oc1ccccc1/C=N/NC(=S)NC1CC2CCC1C2 (stereo not drawn)	66*	28	-50	15	5	37
Cc1c([N+](=O)[O-])cnc(Sc2ccccc2)c1[N+](=O)[O-]	75*	27	-23	15	-12	73*
CCC(C)Sc1cc(C)c(C#N)c2nc3ccccc3n12 (stereo not drawn)	54*	17	-7	34	32	37
CCC(C)Sc1cccc(-c2nc3cnccn3c2NC2CCCCC2)c1 (stereo not drawn)	50	21	19	9	19	41*
COc1cc(/C=C/[N+](=O)[O-])ccc1OC(=O)c1cc2ccccc2oc1=O	80*	21	106*	38	25	73*
Cc1ccc(C2(c3ccc(C)cc3)CC2C(=O)Nc2ccc([N+](=O)[O-])cc2O)cc1 (stereo not drawn)	50*	-25	29	8	27	18
Cc1ccc(-c2nnc(OCc3nc4ccccc4n3C)c3ccccc23)cc1	52*	34	29	0	28	50*
Cc1ccccc1C(=O)Oc1cccc2c(O)cccc12	72*	28	-15	23	30	49*
COc1ccc(CN(Cc2nc3ccccc3c(=O)[nH]2)C(=O)NC2CCCCC2)cc1	11	28	-11	4	29	x
Brc1ccc(-c2cn3nc4c(nc3n2)CCCC4)cc1	16	20	x	4	2	x
CCOC(=O)c1cccc(OC(=O)CCNC(=O)c2ccc(Cl)cc2)c1	57*	-12	3	20	21	51*
CC1=C/C(=C(/c2ccc(O)c(C)c2)c2ccccc2S(=O)(=O)O)C=CC1=O	8	11	-9	26	13	x
O=C(OCC(=O)C12CC3CC(CC(C3)C1)C2)c1ccc(O)cc1	63*	-6	99*	20	-3	61*
CCOC(=O)C(Cc1ccccc1)NC(=O)CCCC(=O)c1ccccc1 (stereo not drawn)	17	17	-24	12	14	x
CN(CC(=O)Nc1ccccc1Cl)C(=O)CSc1nnc(N)s1	-4	-1	-7	0	-8	x
Cc1cc(OCCCC(=O)Nc2cccc(-n3cnnn3)c2)ccc1Cl	-1	13	-1	8	12	x
Cc1c(-c2ccccc2)c(=O)oc2ccc(O)cc12	21	19	-19	2	-26	x
O=[N+]([O-])c1nn(-c2ccc3c(c2)OCCO3)n(O)c1=Nc1ccccc1	53*	36	-91	31	5	23
